Measured values as given in the supplement of paper PMC6555819.

Experiments:
Experiment in all cases: PBM binding z-score (relative to random genomic background probes); higher = stronger binding; sequences stand for … in GC…GCGATTGACAGCGTAGAATGAAGG
[1] = test system: FXR:RXRa (NR concentration 270 nM, RXRa partner concentration 90 nM)
Method in brief: (§1)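 Regression normalization was applied to scanned fluorescence from custom Agilent 4×180K protein-binding microarrays. Before scanning, arrays were incubated 1 h with ligand-free nuclear receptor dimers, and binding was detected with antibodies against each partner (one per run). Binding z-scores use the random background probes as reference.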

[2] = test system: LXRa:RXRa (NR concentration 270 nM, RXRa partner concentration 90 nM)
Method in brief: as §1

[3] = test system: LXRa homodimer (NR concentration 270 nM)
Method in brief: as §1

[4] = test system: LXRb:RXRa (NR concentration 270 nM, RXRa partner concentration 90 nM)
Method in brief: as §1

[5] = test system: LXRb homodimer (NR concentration 270 nM)
Method in brief: as §1

[6] = test system: PPARa:RXRa (NR concentration 270 nM, RXRa partner concentration 90 nM)
Method in brief: as §1

[7] = test system: PPARg:RXRa (NR concentration 180 nM, RXRa partner concentration 90 nM)
Method in brief: as §1

[8] = test system: PPARg:RXRa 270nM:90nM, anti-RXR (NR concentration 270 nM, RXRa partner concentration 90 nM)
Method in brief: as §1

[9] = test system: PPARg:RXRa 30nM:10nM, anti-RXR (NR concentration 30 nM, RXRa partner concentration 10 nM)
Method in brief: as §1

[10] = test system: PPARg:RXRa 90nM:30nM, anti-RXR (NR concentration 90 nM, RXRa partner concentration 30 nM)
Method in brief: as §1

[11] = test system: PPARg:RXRa DBDmut IVT, anti-RXR (DBD mutation: RXRa K156A/R161A, NR concentration 270 nM, RXRa partner concentration 90 nM)
Method in brief: as §1

[12] = test system: PPARg:RXRa IVT, anti-PPARg (NR concentration 270 nM, RXRa partner concentration 90 nM)
Method in brief: as §1

[13] = test system: PPARg DBDmut:RXRa IVT, anti-PPARg (DBD mutation: PPARg1 K132A/R137A, NR concentration 270 nM, RXRa partner concentration 90 nM)
Method in brief: as §1

[14] = test system: PPARg DBDmut IVT, anti-PPARg (DBD mutation: PPARg1 K132A/R137A, NR concentration 270 nM)
Method in brief: as §1

[15] = test system: PPARg homodimer (NR concentration 180 nM)
Method in brief: as §1

[16] = test system: PXR:RXRa (NR concentration 270 nM, RXRa partner concentration 90 nM)
Method in brief: as §1

[17] = test system: PXR homodimer (NR concentration 270 nM)
Method in brief: as §1

[18] = test system: RARa:RXR (NR concentration 270 nM, RXRa partner concentration 90 nM)
Method in brief: as §1

[19] = test system: RARa homodimer (NR concentration 270 nM)
Method in brief: as §1

[20] = test system: RARb:RXRa (NR concentration 270 nM, RXRa partner concentration 90 nM)
Method in brief: as §1

Sequence | PBM binding z-score [1] | PBM binding z-score [2] | PBM binding z-score [3] | PBM binding z-score [4] | PBM binding z-score [5] | PBM binding z-score [6] | PBM binding z-score [7] | PBM binding z-score [8] | PBM binding z-score [9] | PBM binding z-score [10] | PBM binding z-score [11] | PBM binding z-score [12] | PBM binding z-score [13] | PBM binding z-score [14] | PBM binding z-score [15] | PBM binding z-score [16] | PBM binding z-score [17] | PBM binding z-score [18] | PBM binding z-score [19] | PBM binding z-score [20]
TCATATAGGTAAATGCAAGGTGAAAGTCCGATCT | 1.57 | 1.44 | 0.321 | 1.2 | 0.456 | 2.03 | 1.03 | 2.44 | 4.33 | 3.47 | 4.1 | 3 | 0.862 | 1.12 | 1.16 | 1.03 | 0.736 | 1.86 | 0.975 | 1.19
TCTTGTTGGTCAAAGGTCACACACTCGAAATGCG | 5.68 | 5.8 | 4.46 | 5.63 | 2.85 | 6.46 | 10.7 | 9.31 | 9.15 | 10 | 3.64 | 5.98 | 1.27 | 1.91 | 4.88 | 5.9 | 1.75 | 7.15 | 3.44 | 5.25
CCTCGGGGGACAACAGGAGGTCAGAGCTGCCAGA | 2.56 | 3.46 | 1.7 | 3.52 | 4.28 | 3.13 | 1.01 | 1.67 | 0.217 | 1.17 | 0.622 | 1.99 | 0.461 | 0.197 | 1.34 | 2.74 | 0.253 | 2.8 | 0.259 | 3.16
CCGACTGGGGCAAAGGTTACCAAACTCAGTACGA | 1.54 | 1.78 | 0.0328 | 2.27 | -1.29 | 5.64 | 10.5 | 9.36 | 9.35 | 10.6 | 4.42 | 6.14 | -0.923 | -0.533 | 1.38 | 2.51 | -0.494 | 4.11 | 0.0196 | 2.52
ATCTCTAGGTAAAGGTAGTTCAGTGAATGCAAAT | 0.462 | 2.47 | 0.775 | 0.88 | 0.769 | 1.08 | 0.966 | 2.17 | 0.811 | 1.4 | 2.73 | 2.3 | 0.954 | 1.19 | 1.25 | 1.15 | 0.822 | 0.523 | 1.7 | 0.628
AGTCAAAGTTCACTCGGTAACGTAAGATTCAGCT | 5.02 | 5.41 | 3.18 | 3.38 | 1.27 | 4.24 | 5.6 | 5.93 | 2.54 | 4.94 | 0.841 | 2.9 | 1.02 | 1.36 | 2.4 | 4.21 | 2.5 | 3.1 | 1 | 4.76
TTACCATGGTGAGCTGAGGTCGTTGATCCAACTC | 0.322 | 0.0093 | -0.568 | 0.111 | -1.05 | 0.702 | -0.38 | -0.0543 | -0.214 | -0.294 | -0.23 | 0.397 | -0.517 | -0.449 | -0.916 | 1.87 | -0.0892 | 1.14 | -0.905 | 0.272
TCGAGTAGGATACCAATGGGGCATTCAGCTTTCT | -0.594 | -0.525 | -0.966 | -0.394 | -0.758 | -0.335 | -0.0828 | -0.0523 | 0.785 | 0.306 | 1 | -0.141 | -0.244 | -1.29 | -1.04 | -0.677 | -0.988 | -1.18 | -1.27 | -0.402
TCAGACAGGTGCAGGTAACTCAGGTACGCAGTCG | 0.317 | 0.617 | -0.304 | 0.192 | -0.936 | 0.506 | 0.493 | 1.31 | 2.88 | 2.35 | 1.83 | -0.017 | -0.24 | -0.576 | -0.207 | 0.426 | -0.203 | 0.659 | -0.372 | 0.311
GCATATAGTTAATACAAGGTGAAAGTCCGATTGT | 0.799 | 0.553 | 0.623 | 0.44 | -0.202 | 0.488 | 0.801 | 0.639 | 0.496 | 0.653 | 0.418 | 0.597 | 0.14 | 1.15 | 0.564 | 0.322 | 0.372 | 0.691 | 0.956 | 0.235
CCTATTAGTTGACCATAAGGGCAACGGAAGCTCG | 0.826 | 0.337 | 0.454 | 0.234 | 0.609 | 0.552 | 0.455 | 0.511 | 0.321 | 0.476 | 0.458 | 0.449 | 0.427 | 0.782 | 2.06 | 0.568 | 0.623 | 0.736 | 1.45 | 1.54
CCTAGCAGGCCAGGCTCACTCAAGCATTTCGCTT | -0.543 | -0.545 | -0.346 | -0.706 | -0.617 | -0.794 | -0.439 | -0.638 | -1.13 | -0.853 | 0.917 | -0.38 | -2.2 | -2.12 | -1.28 | -0.919 | -0.688 | -1.09 | -0.856 | -0.239
TAGCCAAGGTCATTGGGCCAGTATAGTACGCATC | 7.45 | 5.57 | 1.49 | 4.67 | 0.952 | 5.95 | 6 | 5.57 | 2.47 | 3.59 | 2.26 | 4.14 | 1 | 0.266 | 2.22 | 4.33 | 1.15 | 4.03 | 0.395 | 5.01
CCTATTAGTTGACCATAAGGTCAACCGAAGCTCG | 4.88 | 4 | 3.35 | 3.83 | 1.73 | 4.06 | 1.48 | 3.02 | 1.42 | 2.61 | 1.02 | 2.48 | 2.56 | 1.37 | 4.93 | 4.62 | 2.57 | 5.3 | 3.95 | 3.72
CAAACTAGGTCAAGAGGTCAGAGTCCGCTTCCCG | 5.85 | 5.23 | 3.2 | 4.21 | 0.8 | 6.08 | 9.79 | 7.9 | 6.89 | 8.32 | 8.57 | 8.53 | 2.77 | 1.17 | 6.51 | 5.04 | 0.812 | 6.67 | 3.26 | 5.15
TGAATGAGGTTAAAGATCAAGGAACGTGGCGTCG | 3.35 | 2.61 | -0.438 | 1.96 | 0.0283 | 4.79 | 6.53 | 6.53 | 5.25 | 6.93 | 1.88 | 3.3 | 0.538 | 0.468 | 0.301 | 2.23 | -0.137 | 3.64 | 0.0967 | 2.11
CGTCCAAGGTCAGAGAGCTCAGTGAATGCCGAGT | 4.73 | 2.83 | -0.139 | 1.84 | -0.554 | 3.92 | 1.95 | 2.52 | 0.0748 | 1.43 | 2.67 | 1.84 | -0.717 | -0.346 | 1.67 | 2.14 | 0.855 | 2.37 | 0.367 | 4.6
GCAGACAGGTGACACGCAGGTAACTCAGGGTGGC | -0.0725 | -0.255 | -0.585 | -0.69 | -1.06 | 0.614 | 0.69 | -0.241 | -0.412 | -0.395 | 0.596 | 1.21 | -0.103 | -0.383 | -0.125 | -0.218 | -0.476 | 0.24 | -0.572 | 0.684
